{"source": "PubChem BioAssay AID504710", "about": "(Sanford-Burnham Center for Chemical Genomics, 2011)", "note": "The source made the active and inactive calls.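 The calls were made as follows: active = inhibition reaching about 16% in any single replicate (limit read from the data); inactive = the rest.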"}
{"molecular_target": "Hexokinase HKDC1 (Homo sapiens) (UniProt Q2TB90)", "sequence (Q2TB90 whole entry, looked up)": "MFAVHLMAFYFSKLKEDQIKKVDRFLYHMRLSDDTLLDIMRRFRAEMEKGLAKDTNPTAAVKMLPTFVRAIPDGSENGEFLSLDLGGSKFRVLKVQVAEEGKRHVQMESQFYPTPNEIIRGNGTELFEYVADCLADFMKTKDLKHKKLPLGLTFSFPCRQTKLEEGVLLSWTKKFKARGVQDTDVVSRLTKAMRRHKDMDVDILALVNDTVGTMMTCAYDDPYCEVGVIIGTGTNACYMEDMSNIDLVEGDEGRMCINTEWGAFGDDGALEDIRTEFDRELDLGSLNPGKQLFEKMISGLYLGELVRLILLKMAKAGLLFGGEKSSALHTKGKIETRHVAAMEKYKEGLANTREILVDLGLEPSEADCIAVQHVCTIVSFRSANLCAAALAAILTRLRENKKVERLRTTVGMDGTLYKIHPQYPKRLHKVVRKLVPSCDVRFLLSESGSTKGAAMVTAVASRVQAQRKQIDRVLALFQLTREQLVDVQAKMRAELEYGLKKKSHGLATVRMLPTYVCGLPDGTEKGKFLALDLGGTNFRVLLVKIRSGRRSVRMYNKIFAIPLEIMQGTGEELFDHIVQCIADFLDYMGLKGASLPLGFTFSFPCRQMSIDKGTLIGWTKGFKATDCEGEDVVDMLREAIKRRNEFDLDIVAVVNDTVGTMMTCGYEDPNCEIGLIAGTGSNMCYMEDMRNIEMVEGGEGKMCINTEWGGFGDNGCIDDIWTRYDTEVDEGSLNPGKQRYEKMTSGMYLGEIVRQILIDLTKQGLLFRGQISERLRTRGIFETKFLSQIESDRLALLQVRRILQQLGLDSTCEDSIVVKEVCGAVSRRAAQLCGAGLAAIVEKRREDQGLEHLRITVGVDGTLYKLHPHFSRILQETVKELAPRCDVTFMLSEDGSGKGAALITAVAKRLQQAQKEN", "test": "compounds lowering human HKDC1 activity – biochemical, single concentration, confirmation (AID 504710)", "details": "recombinant HKDC1, G6PDH/diaphorase/resazurin fluorescence; at 20 µM; hits give high values"}
{"smiles": "CCOc1ccc2c(c1)C(NC(C)=O)C(=O)N2CCN1CCOCC1", "note": "(stereo unspecified)", "inhibition": "60.9% (active)"}
{"smiles": "CCOC(=O)c1c(C)[nH]c(C2=NNC(=Nc3ccc(OCC)cc3)SC2)c1C", "inhibition": "-122% (inactive)"}
{"smiles": "Cc1cc2nnc(SCC(=O)Nc3cc(S(=O)(=O)N4CCOCC4)ccc3Cl)n2c2ccccc12", "inhibition": "37.4% (active)"}
{"smiles": "S=C(NCc1ccccn1)NN=Cc1ccccn1", "inhibition": "-45.4% (inactive)"}
{"smiles": "CNCc1ccccc1Sc1cc(O)ccc1O", "inhibition": "64.6% (active)"}
{"smiles": "CCOC(=O)CSc1nc2ccc(C)cc2n2cnnc12", "inhibition": "63.8% (active)"}
{"smiles": "O=S(=O)(Nc1cc(Sc2ncn[nH]2)c(O)c2ccccc12)c1ccccc1", "inhibition": "48.4% (active)"}
{"smiles": "O=C1C=CC(=O)C(C2=C3C(=O)N(CCc4ccccc4)CC(=O)N3CCC2)=C1", "inhibition": "70.9% (active)"}
{"smiles": "N#Cc1ccc(CSc2nnc(NC(=O)c3ccc4ncsc4c3)s2)cc1", "inhibition": "40.7% (active)"}
{"smiles": "COc1cc(NC(=O)c2cnc(N)s2)cc(C(=O)Nc2cccc(C(F)(F)F)c2)c1", "inhibition": "41.2% (active)"}
{"smiles": "Fc1ccc(N=C2NN=C(c3cc(F)ccc3F)CS2)cc1", "inhibition": "-132% (inactive)"}
{"smiles": "CC(=NNC(=S)Nc1cccc(Cl)c1)c1ccccn1", "inhibition": "-63.5% (inactive)"}
{"smiles": "O=C1C(Cl)=C(N2CCCCC2)C(=O)C(Cl)=C1c1cnc(N2CCCCC2)s1", "inhibition": "49.4% (active)"}
{"smiles": "O=C(O)c1ccccc1-c1c2cc(I)c(=O)c(I)c-2oc2c(I)c(O)c(I)cc12", "inhibition": "43.5% (active)"}
{"smiles": "Cc1nc([N+](=O)[O-])c(Br)n1CC(=O)c1ccc2ccccc2c1", "inhibition": "40.1% (active)"}
{"smiles": "CCc1nc2c(c(=O)c3ccccc3n2C)c(=O)n1-c1ccc(F)cc1", "inhibition": "72.7% (active)"}
{"smiles": "CC(=O)C1=C(c2ccccc2)N(C(C)=O)n2c(C)nnc2S1", "inhibition": "-125% (inactive)"}
{"smiles": "Cc1nc2c(O)c3c(c(O)c2nc1C)C1C=CC3CC1", "inhibition": "89.5% (active)"}
{"smiles": "Cc1nc2c3cc(F)ccc3n(Cc3ccccc3)c2s1", "inhibition": "-61.3% (inactive)"}
{"smiles": "Cc1ccc(C2=NNC(=Nc3ccc(F)cc3)SC2)cc1", "inhibition": "-80% (inactive)"}
{"smiles": "CCC1=NN2C(=N)/C(=C\\c3ccc(OCc4cc(=O)n5nc(CC)sc5n4)c(OC)c3)C(=O)N=C2S1", "inhibition": "22.8% (active)"}
